Screening data from PubChem.
Compounds with a hit are over-represented: about 12% of the library has one in this group of screens.
G9a block – blocks human histone lysine methyltransferase G9a | Q96KQ7 | Potency, µM (doses to about 102 µM), usual class: inhibitors | 8.8% of 350,000 active | G9a H3K9 monomethylation, AlphaScreen, 2 h | AID 504332; further: nearly all actives have a fitted effect of over 75% in size
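Chemiluminescent proximity detection of H3K9 monomethylation, read after 10 min bead incubation in the dark. Reaction: 20 nM G9a, 500 nM biotin-H3K9 peptide, 20 uM SAM cofactor, 2 h, room temperature, following 15 min enzyme-compound preincubation.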
L3MBTL1 block – blocks human L3MBTL1 | AlphaScreen L3MBTL1–H3K9me1 peptide binding | 0.66% of 230,000 active | Potency, µM (series often up to 57.1 µM), usual class: inhibitors | AID 485360; further: nearly all actives have a fitted effect of over 60% in size
Target sequence (Q9Y468 whole entry, looked up): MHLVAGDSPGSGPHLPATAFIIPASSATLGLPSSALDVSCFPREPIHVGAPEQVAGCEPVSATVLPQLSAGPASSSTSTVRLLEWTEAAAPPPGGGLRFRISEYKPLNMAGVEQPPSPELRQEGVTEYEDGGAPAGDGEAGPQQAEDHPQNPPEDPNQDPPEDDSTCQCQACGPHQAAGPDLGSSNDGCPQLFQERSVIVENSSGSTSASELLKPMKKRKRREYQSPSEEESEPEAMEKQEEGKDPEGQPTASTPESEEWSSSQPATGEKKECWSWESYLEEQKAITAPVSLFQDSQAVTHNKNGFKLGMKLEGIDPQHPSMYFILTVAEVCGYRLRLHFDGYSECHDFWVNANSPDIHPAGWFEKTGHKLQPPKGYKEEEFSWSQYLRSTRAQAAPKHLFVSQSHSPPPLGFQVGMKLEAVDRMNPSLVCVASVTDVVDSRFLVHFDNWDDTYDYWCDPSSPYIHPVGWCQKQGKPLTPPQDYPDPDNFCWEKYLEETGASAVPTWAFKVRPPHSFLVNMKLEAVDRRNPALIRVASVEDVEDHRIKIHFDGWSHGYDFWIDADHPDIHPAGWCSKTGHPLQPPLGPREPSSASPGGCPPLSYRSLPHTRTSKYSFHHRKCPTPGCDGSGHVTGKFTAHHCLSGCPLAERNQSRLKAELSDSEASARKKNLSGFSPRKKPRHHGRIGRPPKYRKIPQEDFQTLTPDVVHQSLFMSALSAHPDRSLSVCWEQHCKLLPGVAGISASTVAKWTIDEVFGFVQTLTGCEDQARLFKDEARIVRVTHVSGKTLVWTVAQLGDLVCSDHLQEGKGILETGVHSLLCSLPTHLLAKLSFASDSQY
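AlphaScreen proximity signal between nickel-chelate acceptor and streptavidin donor beads (final 10 ug/mL) reports binding of 50 nM L3MBTL1 to 75 nM biotin-H3 K9me1 peptide; complex incubated with compounds 30 min at room temperature; cefsulodin titration as control.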
JMJD2A Tudor – JMJD2A Tudor domain (human) inhibition; O75164; AlphaScreen JMJD2A-Tudor / H3K4me3 peptide binding; Potency, µM (series often up to 114 µM), actives largely listed as inhibitors; 4.4% of 390,000 active; AID 504339; further: nearly all actives have a fitted effect of over 50% in size
BAZ2B inh – blocks human BAZ2B; 4.4% of 360,000 active; AID 504333; AlphaScreen BAZ2B-H3K14Ac peptide displacement; Potency, µM (top dose mostly 114 µM), actives largely listed as inhibitors; further: nearly all actives have a fitted effect of over 60% in size
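In this displacement format the biotinylated H3(5-23) peptide acetylated at Lys14 serves as ligand at 50 nM, with BAZ2B at 50 nM in PBS pH 7.4 containing 0.01% Tween-20. Donor and acceptor beads are 10 ug/mL final.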
Sfp PPTase inh – inhibitors of Bacillus subtilis Sfp phosphopantetheinyl transferase; Biochemical Sfp PPTase activity, qHTS; Potency, µM, most hits filed as inhibitors; 3.5% of 310,000 active;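 further: the enzyme is Sfp with the accession as filed and its product quenches rhodamine fluorescence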
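Compounds were incubated with enzyme (final 15 nM) for 15 min at room temperature before substrate addition started the reaction. Fluorescence at 525 nm excitation, 598 nm emission was recorded immediately and after 30 minutes.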
HP1b binding inh – HP1-beta chromodomain-methylated histone interaction inhibition; AlphaScreen HP1-beta / biotin-H3K9me3 peptide binding; Potency, µM (top dose mostly 114 µM), usual class: inhibitors; 0.56% of 390,000 active; AID 540317; further: nearly all actives have a fitted effect of over 70% in size
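HP1-beta protein (50 nM final) preincubated 30 min at room temperature with biotinylated H3(1-18)K9me3 peptide (50 nM) in PBS pH 7.4, 0.01% Tween-20, then compound added for 30 min. AlphaScreen streptavidin donor/nickel chelate acceptor beads (10 ug/mL final), 30 min dark, luminescence read.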
Numbers stand for hits; i = inactive; ? = inconclusive; nt = no result shown; ! = not confirmed by another sample; [ ] = another dose, or the depositor's remark. The call rests on the fitted dose curve; in most records, active means well fitted curve in the direction sought with a large enough effect; inconclusive means small, poorly fitted or top-dose-only effect, or another doubt; inactive means no such curve, though single readings can be large; an effect the other way counts as inactive or inconclusive.

SMILES | G9a block | L3MBTL1 block | JMJD2A Tudor | BAZ2B inh | Sfp PPTase inh | HP1b binding inh
CCOc1ccc(NC(=O)CC2C(=O)N(c3ccc(OC)cc3)C(=O)N2CCC2=CCCCC2)cc1 (stereo not given) | i | nt | i | i | nt | i
O=C(CSc1nc(=O)n(Cc2ccccn2)c2c1CCC2)Nc1cccc(Cl)c1 | i | nt | i | i | nt | i
Cc1c(C#N)c(O)[nH]c(=O)c1N=Nc1ccc(Cl)c(C(=O)O)c1 | i[2.33 µM] | nt | i | i | i | i
CC(C)(C)C(=O)NC(=S)Nc1ccc(S(=O)(=O)Nc2nccs2)cc1 | 50µM | i | i | i | i | i
Cc1nc2ccccc2c2oc(C(=O)N3CCC(N4CCCCC4)CC3)cc12 | 71µM | i | i | i | i | i
Nc1c(C(=O)Nc2cccc(F)c2)c2ccccn2c1C(=O)c1ccccc1 | i | nt | i | i | nt | i
COc1ccc(Nc2cc(C)nc(NCc3ccccc3)n2)cc1 | 50.1µM | ? | ? | i | 31.6µM | i
Cc1ccc(C)c(OCC(O)CN2CCC(C)CC2)c1C (stereo not given) | ? | i | i[11.4 µM] | 50µM | i | i
O=C(Nc1nnc(-c2ccco2)o1)c1ccc([N+](=O)[O-])s1 | 45µM | i | ? | ? | i | i
Cc1[nH]c(=O)[nH]c(=O)c1/C=N/NC(=O)[C@@H](N)CC(C)C | ? | i | ? | 50.1µM | i | i
O=C(Nc1ccccc1)c1cnc2n(c1=O)CCS2 | 50µM | ? | i | i | i | i
O=C(/C=C\c1ccco1)Nc1nc(-c2ccc3ccccc3c2)cs1 | 50.1µM | i | i | ? | i | i
Cc1ccc2nc(NC(=O)c3ccc(S(=O)(=O)N4CCC(C)CC4)cc3)sc2c1 | i | nt | i | i | nt | i
O=C(Nc1nnc(S(=O)(=O)N2CCCC2)s1)c1ccccc1Br | ? | i | ? | 7.1µM! | i | i
Cc1ccccc1OCC(=O)N/N=C/c1ccc(N2CCOCC2)o1 | i[0.501 µM] | nt | ? | ? | 20µM | i
CN(C)CCOC(=O)c1ccc2[nH]c3c(c2c1)CSCC3 | 28µM | nt | i | i | i | ?
C[C@H](NC(=O)OC(C)(C)C)c1nnc(SCc2c(F)cccc2Cl)o1 | i | nt | i | 89.1µM | nt | i
COc1ccc(N2CCN(CCCNC(=O)C3COc4ccc(OC)cc4C3)CC2)cc1 (stereo not given) | ? | nt | ? | ? | nt | i
O=C(NCc1cccc(Cl)c1)C1CCCN(c2ncnc3onc(-c4ccc(F)cc4)c23)C1 (stereo not given) | i | nt | i | i | nt | i
COC(=O)C1=C(C)N(c2cccc(C)c2)C(=O)/C1=C\c1cccs1 | 11µM | i | ? | 10µM | i | ?
COc1ccc(CNc2oc(COc3cccc(C)c3)nc2C#N)cc1 | 5.01µM | nt | ? | 14.1µM | nt | ?
CC(C)C[C@@H](CN)NC(=O)c1nc[nH]c1C(=O)N[C@@H](Cc1c[nH]c2ccccc12)C(=O)CNC[C@H](C)NC(=O)c1nc[nH]c1C(=O)N[C@@H](CC(=O)O)C(=O)O | nt | nt | 56.2µM | nt | nt | i
CCCCn1c(=S)[nH]c2ccc(N3CCOCC3)cc2c1=O | 20µM | i | nt | i | ? | nt
CCN(c1ccc(OC)cc1)S(=O)(=O)c1nnc(NC(=O)COc2ccc(F)cc2)s1 | i | nt | 35µM! | i | i | i
CCOc1ccc(Nc2sc(C(=O)c3cccc(OC)c3)c(N)c2S(=O)(=O)c2ccccc2)cc1 | i | nt | i | i | nt | i
SMILES | G9a block | L3MBTL1 block | JMJD2A Tudor | BAZ2B inh | Sfp PPTase inh | HP1b binding inh
COc1ccc(/C=C/C(=O)Nc2nc(C)cc(C)n2)cc1OC | nt | i | 50.1µM | i | i | ?
COc1ccc(OC)c(-c2csc(NC(=O)COC(=O)c3ccc(NC(=O)CC#N)cc3)n2)c1 | i[12.7 µM] | ? | 45µM | 40µM | nt | i
CCc1ccc(NC(=O)c2cccc(N3CCCS3(=O)=O)c2)cc1 | i | nt | i | i | nt | i
CC(C)NC(=O)c1ccc2c(=O)n(Cc3ccco3)c(=S)[nH]c2c1 | i | i | i | i | i | i
COCCN(C(=O)CSc1nc2ccc(C)cc2[nH]1)c1c(N)n(Cc2ccccc2)c(=O)[nH]c1=O | ? | nt | i | i | i | i
O=C(NNS(=O)(=O)c1ccccc1F)c1cccc(S(=O)(=O)N2CCOCC2)c1 | ? | i | 11.2µM | i | i | i
CC(C)C(c1nnnn1C1CCCCC1)N1CCOCC1 (stereo not given) | i | i | i | nt | i | i
CCOC(=O)c1sc2nc3n(c(=O)c2c1C)CCC(C)CC3 (stereo not given) | 10µM | nt | i | i | 22.4µM | i
C(=N\Nc1nncc2ccccc12)/c1ccccn1 | i | nt | 79µM | 25µM | i | i
Cc1ccc(CNC(=O)CCC2CCCN(C(=O)c3ccc4c(c3)OCO4)C2)o1 (stereo not given) | 50.1µM | i | i | i | 28.2µM | i
CC1CCC(C(C)C)C(OC(=O)C2=C3c4ccccc4S(=O)(=O)N3CC2)C1 (stereo not given) | 25.1µM | i | i | i | i | i
N[C@@H]1CONC1=O | 20µM! | nt | nt | i | i | nt
C=CCn1c(CNC(=O)c2cccs2)n[nH]c1=S | 25.1µM | i | ? | i | i | i
Cc1cccc(C)c1NC(=O)CN(C)C(=O)CCc1nc2sc3c(c2c(=O)[nH]1)CCCC3 | i[12.7 µM] | i | i | ? | nt | i
CCCCc1nn2c(=O)cc(COC(=O)CNC(=O)COc3ccc(C)cc3)nc2s1 | i | nt | i | i | nt | i
O=[N+]([O-])c1ccc([C@H](O)[C@H](CO)N=Cc2ccccc2O)cc1 | 8.9µM | nt | i | i | i | i
CCCOc1cccc(C(=O)NC(=S)Nc2ccc(N3CCN(C)CC3)cc2)c1 | i | i | ? | i | i | ?
COc1ccc(Cn2c(=O)[nH]c3cc(C(=O)NCCCN4CCCCCC4)ccc3c2=O)cc1 | 56.2µM | i | 14.1µM | i | i | i
CCCCn1c(CCn2nc(C)c(Br)c2C)n[nH]c1=S | ? | nt | 28µM | i | i | i
Cc1cc(C)n2c(SCC(=O)N(CC(C)C)c3c(N)n(CC(C)C)c(=O)[nH]c3=O)nnc2n1 | 18µM | i | i | i | ? | i
CC[N+]1(CC)CC2CCC(C)(C1)C2(C)C (stereo not given) | ? | nt | ? | i | i | i
CCOc1cccc(CN2CCCC(N3CCN(c4cccc(Cl)c4)CC3)C2)c1O (stereo not given) | ? | i | ? | ? | i | i
Cc1ccc(Nc2sc(C(=O)c3ccccc3)c(N)c2S(=O)(=O)c2ccccc2)c(C)c1 | i | nt | i | i | nt | i
Cn1c2ccccc2c2nnc(SCC(=O)Nc3cccc(O)c3)nc21 | 70.8µM | i | i | i | i | i
Cc1ccccc1NC(=O)CSC1=Nc2ccccc2C2=NC(CCC(=O)NCc3ccccc3)C(=O)N12 (stereo not given) | i | nt | i | ? | nt | i
O=C(Nc1ccccc1)N1CCC2(CC1)CCN(C(=O)c1cccc(F)c1)CC2 | i[12.7 µM] | nt | nt | nt | i | nt
Cc1cccc(N2CCN(C(=O)c3cccc(N4C(=O)C5C6C=CC(C6)C5C4=O)c3)CC2C)c1 (stereo not given) | i | nt | i | i | i | i
